In the antibiotic and cytotoxicity screens of Wong et al. (2023):
In all, about 39,000 compounds went through this assay and about 500 (1.3%) were called active. What follows is part of a selection rich in actives, with near analogues and random picks from the rest.

system: S. aureus RN4220; test: growth inhibition call (relative growth <= 0.2); settings: 50 µM

Row | SMILES | growth inhibition call
1 | C[C@H]1CCCCO[C@H](CN(C)C(=O)Nc2ccc(F)cc2)[C@@H](C)CN([C@@H](C)CO)C(=O)c2cc(NC(=O)Nc3cccc4ccccc34)ccc2O1 | inactive
2 | Cc1noc(C)c1S(=O)(=O)Nc1ccc2c(c1)C(=O)N([C@H](C)CO)C[C@H](C)[C@@H](CN(C)Cc1ccncc1)O2 | inactive
3 | CC(OC1OCCN(C(C)c2nc(=O)[nH][nH]2)C1c1ccc(F)cc1)c1cc(C(F)(F)F)cc(C(F)(F)F)c1 (centres undefined) | inactive
4 | NC[C@@H]1O[C@H](O[C@H]2[C@@H](O)[C@H](O[C@@H]3[C@@H](O)[C@H](N)C[C@H](N)[C@H]3O[C@@H]3O[C@H](CO)[C@@H](O)C[C@H]3N)O[C@@H]2CO)[C@H](N)[C@@H](O)[C@@H]1O[C@H]1O[C@H](CO)[C@@H](O)[C@H](O)[C@@H]1O | inactive
5 | C[C@@H]1CN([C@H](C)CO)S(=O)(=O)c2ccc(C#CCN(C)C)cc2O[C@@H]1CN(C)Cc1ccccn1 | inactive
6 | C=CC1=C(C(=O)O)N2C(=O)[C@@H](NC(=O)/C(=N/O)c3csc(N)n3)[C@H]2SC1 | active
7 | COc1cccc(-c2cnc3c(c2)C(=O)N([C@H](C)CO)C[C@H](C)[C@H](CN(C)S(=O)(=O)c2cn(C)cn2)O3)c1 | inactive
8 | C[C@@H]1CN([C@H](C)CO)S(=O)(=O)c2ccc(-c3cccnc3)cc2O[C@@H]1CN(C)C(=O)c1ccc2c(c1)OCO2 | inactive
9 | C[C@H]1CN([C@@H](C)CO)C(=O)c2cc(NC(=O)Nc3ccc(C(F)(F)F)cc3)ccc2O[C@H]1CN(C)Cc1ccc2c(c1)OCO2 | active
10 | C=CCNC1=C2C[C@H](C)C[C@H](OC)[C@@H](O)[C@H](C)/C=C(\C)[C@H](OC(N)=O)[C@H](OC)/C=C/C=C(\C)C(=O)NC(=CC1=O)C2=O | inactive
11 | C[C@@H]1O[C@@H](O[C@@H]2[C@@H](O)[C@H](OCCc3ccc(O)c(O)c3)O[C@H](COC(=O)/C=C/c3ccc(O)c(O)c3)[C@H]2O)[C@H](O)[C@H](O)[C@H]1O | inactive
12 | COc1ccc(NC(=O)N2CCCCN3[C@H](CN(C)C(C)=O)[C@H](c4ccc(C#Cc5ccccc5)cc4)[C@@H]3C2)cc1 | inactive
13 | C[C@H](CO)N1C[C@H](C)[C@H](CN(C)C(=O)Nc2ccc(F)cc2)OCc2ccccc2-c2ccccc2C1=O | inactive
14 | CC(C)C[C@@H](N)C(=O)N[C@H]1C(=O)N[C@@H](CC(N)=O)C(=O)N[C@H]2C(=O)N[C@H]3C(=O)N[C@H](C(=O)N[C@H](C(=O)O)c4cc(O)cc(O)c4-c4cc3ccc4O)[C@H](O)c3ccc(c(Cl)c3)Oc3cc2cc(c3O[C@@H]2O[C@H](CO)[C@@H](O)[C@H](O)[C@H]2O[C@H]2C[C@](C)(N)[C@H](O)[C@H](C)O2)Oc2ccc(cc2Cl)[C@H]1O | active
15 | O=C(C[C@@H]1CC[C@@H]2[C@H](COC[C@@H](O)CN2C(=O)Nc2cccc(F)c2)O1)NCCCN1CCOCC1 | inactive
16 | C[C@@H]1CCCCO[C@@H](CN(C)C(=O)NC2CCCCC2)[C@H](C)CN([C@H](C)CO)C(=O)c2cc(NS(=O)(=O)c3cccs3)ccc2O1 | inactive
17 | CCN(CC)C(=O)c1cccnc1 | inactive
18 | CC(=O)O | inactive
19 | COc1ccc(CN(C)C[C@H]2OCCCC[C@H](C)Oc3ccc(NS(=O)(=O)c4c(C)noc4C)cc3C(=O)N([C@@H](C)CO)C[C@@H]2C)cc1 | inactive
20 | CC(C)NC(=O)N[C@@H]1C=C[C@H](CC(=O)O)O[C@H]1CO | inactive
21 | N[C@@H](C(=O)N[C@@H]1C(=O)N2C(C(=O)O)=C(Cl)CS[C@H]12)c1ccccc1 | active
22 | CN1C(=O)[C@@]2(c3cc(Cl)ccc31)[C@H](C(=O)O)[C@H]1C(=O)O[C@H](c3ccccc3)[C@H](c3ccccc3)N1[C@@H]2c1ccc(F)cc1 | active
23 | C[C@@H]1CN([C@@H](C)CO)C(=O)c2cc(NC(=O)Nc3ccc(C(F)(F)F)cc3)ccc2O[C@@H]1CN(C)C(=O)Nc1ccc2c(c1)OCO2 | inactive

Row | SMILES | growth inhibition call
24 | CCCCc1oc2ccc(NS(C)(=O)=O)cc2c1C(=O)c1ccc(OCCCN(CCCC)CCCC)cc1.Cl | inactive
25 | NC(=O)c1cc[n+](CC2=C(C(=O)[O-])N3C(=O)C(NC(=O)C(c4ccccc4)S(=O)(=O)[O-])C3SC2)cc1.[Na+] (centres undefined) | inactive
26 | O=C(/C=C/c1cccc(-c2cn(-c3cccc(C(=O)N4CCC5(CC4)C(=O)NCN5c4ccccc4)c3)nn2)c1)NO | inactive
27 | O=C(C[C@H]1C[C@@H]2c3cc(NC(=O)Nc4ccc(C(F)(F)F)cc4)ccc3O[C@@H]2[C@H](CO)O1)NCCc1ccccc1 | inactive
28 | CCN(CC)S(=O)(=O)c1ccc(C(=O)O)cc1 | inactive
29 | Cc1ccc(S(=O)(=O)Nc2ccc3c(c2)C(=O)N([C@H](C)CO)C[C@@H](C)[C@H](CN(C)Cc2ccc(C(F)(F)F)cc2)O3)cc1 | inactive
30 | CN[C@H]1CC[C@@H](c2ccc(Cl)c(Cl)c2)c2ccccc21 | inactive
31 | Cc1noc(C)c1S(=O)(=O)Nc1ccc2c(c1)C(=O)N([C@@H](C)CO)C[C@H](C)[C@@H](CN(C)C(=O)Nc1ccc3c(c1)OCO3)O2 | inactive
32 | N#CCN1CCSCC1 | inactive
33 | NC(=O)CSc1nnnn1-c1ccccc1 | inactive
34 | CN(C)[C@@H]1C(=O)[C@@H](C(=O)NCNCCCC[C@H](N)C(=O)O)C(=O)[C@@]2(O)C(=O)[C@@H]3C(=O)c4c(O)cccc4[C@@](C)(O)[C@H]3C[C@@H]12 | inactive
35 | C[C@@H]1CN([C@H](C)CO)C(=O)c2c(c3ccccc3n2C)-c2ccccc2CO[C@@H]1CN(C)Cc1ccccc1 | inactive
36 | CC[C@@]1(O)C[C@H](O[C@H]2C[C@H](N(C)C)[C@H](O[C@H]3C[C@H](O)[C@H](O[C@H]4CCC(=O)[C@H](C)O4)[C@H](C)O3)[C@H](C)O2)c2c(cc3c(c2O)C(=O)c2c(O)cccc2C3=O)[C@H]1C(=O)OC | inactive
37 | C[C@@H]1CN([C@@H](C)CO)C(=O)c2c(c3ccccc3n2C)-c2ccccc2CO[C@H]1CN(C)Cc1ccc(F)cc1 | inactive
38 | CO[C@H]1CN(C)C(=O)c2ccc(NS(=O)(=O)c3ccccc3C)cc2OC[C@@H](C)N(S(C)(=O)=O)C[C@@H]1C | inactive
39 | C[C@@H]1CN([C@@H](C)CO)C(=O)c2cccc(NS(=O)(=O)c3ccc(F)cc3)c2O[C@@H]1CN(C)S(C)(=O)=O | inactive
40 | COC1C=COC2(C)Oc3c(C)c(O)c4c(O)c(c5c(nc6cc(C)ccn65)c4c3C2=O)NC(=O)C(C)=CC=CC(C)C(O)C(C)C(O)C(C)C(OC(C)=O)C1C (centres undefined) | active
41 | Cn1c(=O)c2c(ncn2C[C@@H](O)CNc2ccc(Br)cc2)n(C)c1=O | inactive
42 | CO[C@H](CN(C)S(=O)(=O)c1cn(C)cn1)[C@H](C)CN(C(=O)Nc1ccc(C(F)(F)F)cc1)[C@@H](C)CO | active
43 | O=C(Cn1cnnn1)NC1C(=O)N2C(C(=O)O)=C(CSc3nncs3)CSC12 (centres undefined) | active
44 | CO[C@@H]1[C@@H](O[C@@H]2O[C@H](C)[C@@H](O[C@H]3C[C@@](C)(O)[C@@H](OC(=O)CC(C)C)[C@H](C)O3)[C@H](N(C)C)[C@H]2O)[C@@H](CC=O)C[C@@H](C)[C@@H](O)/C=C\C=C/C[C@@H](C)OC(=O)C[C@H]1OC(C)=O | active
45 | COc1ccccc1S(=O)(=O)N(C)C[C@@H]1OCc2cnnn2CCCC(=O)N([C@H](C)CO)C[C@@H]1C | inactive
46 | C[C@H](CO)N1C[C@H](C)[C@H](CN(C)S(=O)(=O)c2ccc(Cl)cc2)Oc2c(NC(=O)Nc3cccc4ccccc34)cccc2C1=O | inactive

Row | SMILES | growth inhibition call
47 | c1ccc(-c2nc(C34CC5CC(CC(C5)C3)C4)cs2)cc1 | inactive
48 | CC(/C=C/C(=O)NO)=C\c1ccccc1OCc1cn(-c2cccc(N(S(=O)(=O)c3ccc(C)cc3)S(=O)(=O)c3ccc(C)cc3)c2)nn1 | inactive
49 | CC(C)c1cc(=O)n2nc(N)nc2[nH]1 | inactive
50 | O=C(C[C@H]1CC[C@H]2[C@@H](COC[C@H](O)CN2C(=O)Nc2cc(Cl)cc(Cl)c2)O1)N1CCOCC1 | inactive
51 | CCOC(=O)CCC(=O)OC1C(OC2C(C)C(OC3CC(C)(OC)C(O)C(C)O3)C(C)C(=O)OC(CC)C(C)(O)C(O)C(C)C(=O)C(C)CC2(C)O)OC(C)CC1N(C)C (centres undefined) | active
52 | CCCc1c(SCCCOc2ccc(C(C)=O)c(OCCCC(=O)O)c2CCC)ccc(C(C)=O)c1O | active
53 | Cn1sccc1=O | inactive
54 | O=C(C[C@@H]1CC[C@H]2[C@@H](COC[C@H](O)CN2C(=O)Nc2cccc(F)c2)O1)NCCCN1CCOCC1 | inactive
55 | C[C@@H]1CN([C@H](C)CO)C(=O)c2cc(-c3ccncc3)cnc2O[C@H]1CN(C)S(=O)(=O)c1ccccc1 | inactive
56 | CC(=O)OC1(C(C)=O)CCC2C3CC(C)C4=CC(=O)CCC4(C)C3CCC21C (centres undefined) | inactive
57 | O=C(C[C@H]1C=C[C@H](NC(=O)c2cccc(F)c2)[C@@H](CO)O1)NCCN1CCCC1 | inactive
58 | C[C@@H]1O[C@@H](O[C@H]2[C@H](Oc3cc(O)c4c(c3)O[C@H](c3ccc(O)cc3)CC4=O)O[C@H](CO)[C@@H](O)[C@@H]2O)[C@H](O)[C@H](O)[C@H]1O | inactive
59 | C[C@@H]1CN([C@H](C)CO)C(=O)Cc2cc(NC(=O)CCN3CCOCC3)ccc2O[C@@H]1CN(C)S(=O)(=O)c1ccc(F)cc1 | inactive
60 | COc1cc(C=O)ccc1O | inactive
61 | O=C(C[C@@H]1CC[C@@H]2[C@H](COC[C@H](O)CN2C(=O)Nc2cccc(Cl)c2)O1)NCc1ccccc1F | inactive
62 | COc1ccc2cc(-c3cc(-c4cc(Cl)cc(Cl)c4)nn3[C@@H](C)c3ccc(C(=O)NCCC(=O)O)cc3)ccc2c1 | inactive
63 | C[N+]1(C)C[C@H](O)[C@H](C(=O)O)C1 | inactive
64 | C[C@@H]1CN([C@@H](C)CO)C(=O)c2cc(NS(C)(=O)=O)ccc2O[C@@H]1CN(C)C(=O)Nc1ccc2c(c1)OCO2 | inactive
65 | Cc1noc(C)c1NC(=O)Nc1ccc2c(c1)C(=O)N([C@H](C)CO)C[C@@H](C)[C@@H](CN(C)C(=O)Nc1ccc(C(F)(F)F)cc1)O2 | inactive
66 | COc1cc(N2CCC(N)CC2)ccc1Nc1ncc(Cl)c(-c2c[nH]c3ccccc23)n1 | active
67 | Brc1ccc2nc(N3CCCN(Cc4ccccc4)CC3)nc(NC3CCN(Cc4ccccc4)CC3)c2c1 | active
68 | CNC[C@@H]1OCCCC[C@@H](C)Oc2ccc(NC(=O)Nc3ccc(C(F)(F)F)cc3)cc2C(=O)N([C@@H](C)CO)C[C@@H]1C | inactive
69 | CC1=C(C(=O)O)N2C(=O)C(NC(=O)C(N)C3=CCC=CC3)C2SC1 (centres undefined) | inactive
